Experimental data taken from the supplement of paper PMC7411054.
Where a name gives a salt, the structure may show the parent alone.

Experiments:
Test in all cases: phenotypically active (imaging signature differs from DMSO and reproducible) at any of 0.3-9 uM (binary (1 = active, 0 = inactive)); higher = active
Conditions in all cases: treatment time: 24 h
A549-ACTB-RAB5A = system: A549-ACTB-RAB5A
In short: (§1)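 The reporter lines, fifteen in total and built by gene editing in A549, HepG2 and WPMY1 cells, used BFP for segmentation alongside GFP and RFP/FusionRed markers. Each was treated at 0.3, 1, 3 or 9 µM for 24 h in four wells and then imaged live, with live-cell features normalised to solvent control wells. Deviation meant ≥3 of 4 wells beyond the 95th percentile of control Euclidean distances; reproducibility meant a median replicate Pearson correlation above the 95th percentile of non-replicates. Only conditions meeting both were scored as phenotypically active.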

A549-CANX-COX4 = system: A549-CANX-COX4
In short: as §1

A549-GM130-SQSTM1 = system: A549-GM130-SQSTM1
In short: as §1

A549-TP53BP1-CLTA = system: A549-TP53BP1-CLTA
In short: as §1

A549-TUBA1B-RELA = system: A549-TUBA1B-RELA
In short: as §1

HepG2-ACTB-RAB5A = system: HepG2-ACTB-RAB5A
In short: as §1

HepG2-CANX-COX4 = system: HepG2-CANX-COX4
In short: as §1

HepG2-GM130-SQSTM1 = system: HepG2-GM130-SQSTM1
In short: as §1

HepG2-TP53BP1-CLTA = system: HepG2-TP53BP1-CLTA
In short: as §1

HepG2-TUBA1B-RELA = system: HepG2-TUBA1B-RELA
In short: as §1

WPMY1-ACTB-RAB5A = system: WPMY1-ACTB-RAB5A
In short: as §1

WPMY1-CANX-COX4 = system: WPMY1-CANX-COX4
In short: as §1

WPMY1-GM130-SQSTM1 = system: WPMY1-GM130-SQSTM1
In short: as §1

WPMY1-TP53BP1-CLTA = system: WPMY1-TP53BP1-CLTA
In short: as §1

WPMY1-TUBA1B-RELA = system: WPMY1-TUBA1B-RELA
In short: as §1

Measured: phenotypically active

CCCN1CCC[C@@H]2Cc3n[nH]cc3C[C@H]21 [(-)-Quinpirole hydrochloride]
inactive: A549-ACTB-RAB5A 0 | A549-CANX-COX4 0 | A549-GM130-SQSTM1 0 | A549-TP53BP1-CLTA 0 | A549-TUBA1B-RELA 0 | HepG2-ACTB-RAB5A 0 | HepG2-CANX-COX4 0 | HepG2-GM130-SQSTM1 0 | HepG2-TP53BP1-CLTA 0 | HepG2-TUBA1B-RELA 0 | WPMY1-ACTB-RAB5A 0 | WPMY1-CANX-COX4 0 | WPMY1-GM130-SQSTM1 0 | WPMY1-TP53BP1-CLTA 0 | WPMY1-TUBA1B-RELA 0

CC[C@H]1C2C[C@H]3[C@@H]4N(C)c5ccccc5[C@]45C[C@H](C2[C@H]5O)N3[C@@H]1O (stereo not given in full) [Ajmaline]
inactive: A549-ACTB-RAB5A 0 | A549-CANX-COX4 0 | A549-GM130-SQSTM1 0 | A549-TP53BP1-CLTA 0 | A549-TUBA1B-RELA 0 | HepG2-ACTB-RAB5A 0 | HepG2-CANX-COX4 0 | HepG2-GM130-SQSTM1 0 | HepG2-TP53BP1-CLTA 0 | HepG2-TUBA1B-RELA 0 | WPMY1-ACTB-RAB5A 0 | WPMY1-CANX-COX4 0 | WPMY1-GM130-SQSTM1 0 | WPMY1-TP53BP1-CLTA 0 | WPMY1-TUBA1B-RELA 0

CC(C)NCC(O)c1ccc(N)c(C#N)c1 (stereo not given) [Cimaterol]
inactive: A549-ACTB-RAB5A 0 | A549-CANX-COX4 0 | A549-GM130-SQSTM1 0 | A549-TP53BP1-CLTA 0 | A549-TUBA1B-RELA 0 | HepG2-ACTB-RAB5A 0 | HepG2-CANX-COX4 0 | HepG2-GM130-SQSTM1 0 | HepG2-TP53BP1-CLTA 0 | HepG2-TUBA1B-RELA 0 | WPMY1-ACTB-RAB5A 0 | WPMY1-CANX-COX4 0 | WPMY1-GM130-SQSTM1 0 | WPMY1-TP53BP1-CLTA 0 | WPMY1-TUBA1B-RELA 0

CO[C@H](C)[C@](O)(C(=O)OCC1=CCN2CC[C@H](O)[C@@H]12)C(C)C [Heliotrine]
inactive: A549-ACTB-RAB5A 0 | A549-CANX-COX4 0 | A549-GM130-SQSTM1 0 | A549-TP53BP1-CLTA 0 | A549-TUBA1B-RELA 0 | HepG2-ACTB-RAB5A 0 | HepG2-CANX-COX4 0 | HepG2-GM130-SQSTM1 0 | HepG2-TP53BP1-CLTA 0 | HepG2-TUBA1B-RELA 0 | WPMY1-ACTB-RAB5A 0 | WPMY1-CANX-COX4 0 | WPMY1-GM130-SQSTM1 0 | WPMY1-TP53BP1-CLTA 0 | WPMY1-TUBA1B-RELA 0

Clc1ccc2c(c1)C(c1ccccc1)=NCc1nncn1-2 [estazolam]
inactive: A549-ACTB-RAB5A 0 | A549-CANX-COX4 0 | A549-GM130-SQSTM1 0 | A549-TP53BP1-CLTA 0 | A549-TUBA1B-RELA 0 | HepG2-ACTB-RAB5A 0 | HepG2-CANX-COX4 0 | HepG2-GM130-SQSTM1 0 | HepG2-TP53BP1-CLTA 0 | HepG2-TUBA1B-RELA 0 | WPMY1-ACTB-RAB5A 0 | WPMY1-CANX-COX4 0 | WPMY1-GM130-SQSTM1 0 | WPMY1-TP53BP1-CLTA 0 | WPMY1-TUBA1B-RELA 0

O=P1(NCCCl)OCCCN1CCCl (stereo not given) [ifosfamide]
inactive: A549-ACTB-RAB5A 0 | A549-CANX-COX4 0 | A549-GM130-SQSTM1 0 | A549-TP53BP1-CLTA 0 | A549-TUBA1B-RELA 0 | HepG2-ACTB-RAB5A 0 | HepG2-CANX-COX4 0 | HepG2-GM130-SQSTM1 0 | HepG2-TP53BP1-CLTA 0 | HepG2-TUBA1B-RELA 0 | WPMY1-ACTB-RAB5A 0 | WPMY1-CANX-COX4 0 | WPMY1-GM130-SQSTM1 0 | WPMY1-TP53BP1-CLTA 0 | WPMY1-TUBA1B-RELA 0

CC(C)N(CCC(C(N)=O)(c1ccccc1)c1ccccn1)C(C)C (stereo not given) [disopyramide]
inactive: A549-ACTB-RAB5A 0 | A549-CANX-COX4 0 | A549-GM130-SQSTM1 0 | A549-TP53BP1-CLTA 0 | A549-TUBA1B-RELA 0 | HepG2-ACTB-RAB5A 0 | HepG2-CANX-COX4 0 | HepG2-GM130-SQSTM1 0 | HepG2-TP53BP1-CLTA 0 | HepG2-TUBA1B-RELA 0 | WPMY1-ACTB-RAB5A 0 | WPMY1-CANX-COX4 0 | WPMY1-GM130-SQSTM1 0 | WPMY1-TP53BP1-CLTA 0 | WPMY1-TUBA1B-RELA 0

C=C[C@H]1C[N@@]2CC[C@H]1C[C@H]2[C@H](O)c1ccnc2ccccc12 [(-)-Cinchonidine]
inactive: A549-ACTB-RAB5A 0 | A549-CANX-COX4 0 | A549-GM130-SQSTM1 0 | A549-TP53BP1-CLTA 0 | A549-TUBA1B-RELA 0 | HepG2-ACTB-RAB5A 0 | HepG2-CANX-COX4 0 | HepG2-GM130-SQSTM1 0 | HepG2-TP53BP1-CLTA 0 | HepG2-TUBA1B-RELA 0 | WPMY1-ACTB-RAB5A 0 | WPMY1-CANX-COX4 0 | WPMY1-GM130-SQSTM1 0 | WPMY1-TP53BP1-CLTA 0 | WPMY1-TUBA1B-RELA 0

COc1cc2c3cc1Oc1cc(ccc1O)C[C@@H]1c4c(cc(OC)c(O)c4Oc4cccc(c4)C[C@@H]3N(C)CC2)CC[N+]1(C)C [Tubocurarine chloride pentahydrate (+)]
inactive: A549-ACTB-RAB5A 0 | A549-CANX-COX4 0 | A549-GM130-SQSTM1 0 | A549-TP53BP1-CLTA 0 | A549-TUBA1B-RELA 0 | HepG2-ACTB-RAB5A 0 | HepG2-CANX-COX4 0 | HepG2-GM130-SQSTM1 0 | HepG2-TP53BP1-CLTA 0 | HepG2-TUBA1B-RELA 0 | WPMY1-ACTB-RAB5A 0 | WPMY1-CANX-COX4 0 | WPMY1-GM130-SQSTM1 0 | WPMY1-TP53BP1-CLTA 0 | WPMY1-TUBA1B-RELA 0

Cc1nnc2n1-c1ccc(Cl)cc1C(c1ccccc1)=NC2 [alprazolam]
inactive: A549-ACTB-RAB5A 0 | A549-CANX-COX4 0 | A549-GM130-SQSTM1 0 | A549-TP53BP1-CLTA 0 | A549-TUBA1B-RELA 0 | HepG2-ACTB-RAB5A 0 | HepG2-CANX-COX4 0 | HepG2-GM130-SQSTM1 0 | HepG2-TP53BP1-CLTA 0 | HepG2-TUBA1B-RELA 0 | WPMY1-ACTB-RAB5A 0 | WPMY1-CANX-COX4 0 | WPMY1-GM130-SQSTM1 0 | WPMY1-TP53BP1-CLTA 0 | WPMY1-TUBA1B-RELA 0

CC1=CC(=O)C2=C(C)C[C@H](O)[C@@H]3[C@H](OC(=O)[C@H]3C)[C@@H]12 [Austricine hydrate]
inactive: A549-ACTB-RAB5A 0 | A549-CANX-COX4 0 | A549-GM130-SQSTM1 0 | A549-TP53BP1-CLTA 0 | A549-TUBA1B-RELA 0 | HepG2-ACTB-RAB5A 0 | HepG2-CANX-COX4 0 | HepG2-GM130-SQSTM1 0 | HepG2-TP53BP1-CLTA 0 | HepG2-TUBA1B-RELA 0 | WPMY1-ACTB-RAB5A 0 | WPMY1-CANX-COX4 0 | WPMY1-GM130-SQSTM1 0 | WPMY1-TP53BP1-CLTA 0 | WPMY1-TUBA1B-RELA 0
